Drawing on ChEMBL document CHEMBL2218924, “A broad activity screen in support of a chemogenomic map for kinase signalling research and drug discovery” (Biochem J, 2013), this text covers residual activity for six molecules.

The residual activity is the signal under treatment as a percentage of the control signal.

Assay [1] deals with Serine/threonine-protein kinase MRCK beta (Homo sapiens) (UniProt Q9Y5S2). The note with it: at 1 µM.
Assay [2] has the same target. The settings on record: at 10 µM.
Assay [3] deals with Ribosomal protein S6 kinase alpha-5 (Homo sapiens) (UniProt O75582). The note with it: at 1 µM.
Ribosomal protein S6 kinase alpha-5 (Homo sapiens), sequence (O75582 whole entry, looked up): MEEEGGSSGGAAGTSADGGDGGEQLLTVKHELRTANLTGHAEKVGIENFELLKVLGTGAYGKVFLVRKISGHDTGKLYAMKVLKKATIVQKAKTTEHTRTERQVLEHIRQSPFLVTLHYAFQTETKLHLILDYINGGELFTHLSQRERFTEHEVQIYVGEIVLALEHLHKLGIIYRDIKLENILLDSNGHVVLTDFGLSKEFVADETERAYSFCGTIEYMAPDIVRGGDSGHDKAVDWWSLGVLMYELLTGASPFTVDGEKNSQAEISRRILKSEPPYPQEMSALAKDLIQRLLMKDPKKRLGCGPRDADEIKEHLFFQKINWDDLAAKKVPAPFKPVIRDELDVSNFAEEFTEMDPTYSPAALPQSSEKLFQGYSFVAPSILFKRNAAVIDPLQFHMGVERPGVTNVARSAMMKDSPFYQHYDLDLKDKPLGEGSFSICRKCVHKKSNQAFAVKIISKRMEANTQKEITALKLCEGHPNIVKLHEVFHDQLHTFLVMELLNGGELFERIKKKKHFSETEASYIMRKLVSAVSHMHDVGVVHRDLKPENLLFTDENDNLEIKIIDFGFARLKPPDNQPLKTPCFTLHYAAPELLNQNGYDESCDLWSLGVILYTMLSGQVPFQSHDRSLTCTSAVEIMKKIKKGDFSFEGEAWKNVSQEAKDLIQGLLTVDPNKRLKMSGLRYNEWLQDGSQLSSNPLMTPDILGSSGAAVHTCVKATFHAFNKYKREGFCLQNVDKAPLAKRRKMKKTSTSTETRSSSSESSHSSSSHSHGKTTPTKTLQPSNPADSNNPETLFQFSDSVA
The target is the same in assay [4]. The note with it: at 10 µM.
Assay [5] addresses Ribosomal protein S6 kinase alpha-4 (Homo sapiens) (UniProt O75676). The settings on record: at 1 µM.
Assay [6] has the same target. The note with it: at 10 µM.
In assay [7] the target is SRSF protein kinase 3 (Homo sapiens) (UniProt Q9UPE1). The note with it: at 1 µM.
SRSF protein kinase 3 (Homo sapiens), sequence (Q9UPE1 whole entry): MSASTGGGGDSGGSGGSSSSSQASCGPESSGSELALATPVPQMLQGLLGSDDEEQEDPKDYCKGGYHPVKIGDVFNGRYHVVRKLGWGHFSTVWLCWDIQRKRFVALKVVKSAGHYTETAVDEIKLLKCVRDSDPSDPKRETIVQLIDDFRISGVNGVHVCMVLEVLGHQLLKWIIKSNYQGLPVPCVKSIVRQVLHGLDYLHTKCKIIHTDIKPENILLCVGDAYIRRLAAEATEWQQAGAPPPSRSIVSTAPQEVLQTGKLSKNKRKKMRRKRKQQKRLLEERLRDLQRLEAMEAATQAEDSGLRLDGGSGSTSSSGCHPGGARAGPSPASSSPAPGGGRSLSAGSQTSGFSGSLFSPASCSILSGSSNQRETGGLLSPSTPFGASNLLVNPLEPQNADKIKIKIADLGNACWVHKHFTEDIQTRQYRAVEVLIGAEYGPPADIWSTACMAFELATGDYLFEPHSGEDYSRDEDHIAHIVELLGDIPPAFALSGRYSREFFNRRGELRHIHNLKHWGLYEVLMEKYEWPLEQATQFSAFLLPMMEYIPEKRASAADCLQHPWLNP
Assay [8] has the same target. The note with it: at 10 µM.
Assay [9] has as its target T1, Serine/threonine-protein kinase 4 (Homo sapiens) (UniProt Q13043).
T1 sequence (whole entry): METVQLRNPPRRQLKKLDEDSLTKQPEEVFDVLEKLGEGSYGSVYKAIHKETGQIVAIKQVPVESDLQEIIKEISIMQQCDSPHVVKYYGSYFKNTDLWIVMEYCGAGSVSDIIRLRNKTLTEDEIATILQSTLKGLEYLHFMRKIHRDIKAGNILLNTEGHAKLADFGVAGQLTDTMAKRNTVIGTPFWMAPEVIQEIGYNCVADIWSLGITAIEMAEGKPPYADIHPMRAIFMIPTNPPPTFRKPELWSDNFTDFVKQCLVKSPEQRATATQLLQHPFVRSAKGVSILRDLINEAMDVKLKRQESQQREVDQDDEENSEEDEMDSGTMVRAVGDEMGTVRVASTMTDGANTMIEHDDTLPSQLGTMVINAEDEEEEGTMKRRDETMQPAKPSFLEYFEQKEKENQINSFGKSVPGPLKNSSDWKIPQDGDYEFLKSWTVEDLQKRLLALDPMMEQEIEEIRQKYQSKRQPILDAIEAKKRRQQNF
The note with it: at 1 µM.

Assay [10] addresses T1, Serine/threonine-protein kinase 4 (Homo sapiens). The note with it: at 10 µM.
Assay [11] has as its target T2, Serine/threonine-protein kinase 3 (Homo sapiens) (UniProt Q13188).
T2 sequence (whole entry): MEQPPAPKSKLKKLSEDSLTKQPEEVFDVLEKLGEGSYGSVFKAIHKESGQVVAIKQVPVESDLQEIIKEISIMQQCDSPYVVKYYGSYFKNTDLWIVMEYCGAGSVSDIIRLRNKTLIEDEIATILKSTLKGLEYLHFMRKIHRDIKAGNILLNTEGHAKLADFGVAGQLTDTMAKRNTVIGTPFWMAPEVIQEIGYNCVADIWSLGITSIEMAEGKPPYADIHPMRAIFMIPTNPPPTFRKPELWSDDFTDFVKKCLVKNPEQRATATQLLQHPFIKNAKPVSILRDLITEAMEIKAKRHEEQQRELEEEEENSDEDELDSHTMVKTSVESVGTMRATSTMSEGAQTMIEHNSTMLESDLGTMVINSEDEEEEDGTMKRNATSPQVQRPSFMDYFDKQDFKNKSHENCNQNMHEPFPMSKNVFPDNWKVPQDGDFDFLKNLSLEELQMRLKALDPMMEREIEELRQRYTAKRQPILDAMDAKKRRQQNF
The settings on record: at 1 µM.

Assay [12] concerns the target T2, Serine/threonine-protein kinase 3 (Homo sapiens). The settings on record: at 10 µM.
Assay [13] concerns the target Serine/threonine-protein kinase 24 (Homo sapiens) (UniProt Q9Y6E0). The note with it: at 1 µM.
Assay [14] has the same target. The note with it: at 10 µM.
The target of assay [15] is T3, Tyrosine-protein kinase Mer (Homo sapiens) (UniProt Q12866).
T3 sequence (whole entry): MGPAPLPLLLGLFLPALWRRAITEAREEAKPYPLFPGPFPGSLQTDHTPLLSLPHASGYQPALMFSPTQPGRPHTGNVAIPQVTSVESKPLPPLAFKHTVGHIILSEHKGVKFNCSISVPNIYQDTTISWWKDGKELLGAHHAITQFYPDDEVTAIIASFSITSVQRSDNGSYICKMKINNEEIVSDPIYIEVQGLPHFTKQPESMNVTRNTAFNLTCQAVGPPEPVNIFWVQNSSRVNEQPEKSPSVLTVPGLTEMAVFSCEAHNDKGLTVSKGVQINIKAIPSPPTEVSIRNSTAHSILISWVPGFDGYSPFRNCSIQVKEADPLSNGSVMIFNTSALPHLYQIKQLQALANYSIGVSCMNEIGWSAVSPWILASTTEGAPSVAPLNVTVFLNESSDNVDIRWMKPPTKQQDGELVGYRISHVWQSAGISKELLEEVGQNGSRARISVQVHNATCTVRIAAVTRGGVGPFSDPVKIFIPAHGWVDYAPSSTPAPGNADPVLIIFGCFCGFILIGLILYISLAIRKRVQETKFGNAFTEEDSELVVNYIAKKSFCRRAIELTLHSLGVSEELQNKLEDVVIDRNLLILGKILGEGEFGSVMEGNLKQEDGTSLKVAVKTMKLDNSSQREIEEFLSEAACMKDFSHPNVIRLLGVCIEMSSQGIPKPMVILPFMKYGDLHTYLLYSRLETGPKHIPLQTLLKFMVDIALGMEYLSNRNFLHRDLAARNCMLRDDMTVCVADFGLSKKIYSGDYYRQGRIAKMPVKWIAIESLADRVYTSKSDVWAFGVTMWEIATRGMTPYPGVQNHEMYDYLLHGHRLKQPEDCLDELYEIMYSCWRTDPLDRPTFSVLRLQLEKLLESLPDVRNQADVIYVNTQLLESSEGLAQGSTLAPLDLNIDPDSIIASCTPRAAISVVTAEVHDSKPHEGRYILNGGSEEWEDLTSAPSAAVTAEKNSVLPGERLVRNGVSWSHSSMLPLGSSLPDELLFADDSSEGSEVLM
The note with it: at 1 µM.

Assay [16] concerns the target T3, Tyrosine-protein kinase Mer (Homo sapiens). The settings on record: at 10 µM.
For assay [17], the target named is Hepatocyte growth factor receptor (Homo sapiens) (UniProt P08581). The settings on record: at 1 µM.
For assay [18] the target is unchanged. The settings on record: at 10 µM.
The target in assay [19] is MAP kinase-interacting serine/threonine-protein kinase 2 (Homo sapiens) (UniProt Q9HBH9). The settings on record: at 1 µM.
MAP kinase-interacting serine/threonine-protein kinase 2 (Homo sapiens), sequence (Q9HBH9 whole entry, looked up): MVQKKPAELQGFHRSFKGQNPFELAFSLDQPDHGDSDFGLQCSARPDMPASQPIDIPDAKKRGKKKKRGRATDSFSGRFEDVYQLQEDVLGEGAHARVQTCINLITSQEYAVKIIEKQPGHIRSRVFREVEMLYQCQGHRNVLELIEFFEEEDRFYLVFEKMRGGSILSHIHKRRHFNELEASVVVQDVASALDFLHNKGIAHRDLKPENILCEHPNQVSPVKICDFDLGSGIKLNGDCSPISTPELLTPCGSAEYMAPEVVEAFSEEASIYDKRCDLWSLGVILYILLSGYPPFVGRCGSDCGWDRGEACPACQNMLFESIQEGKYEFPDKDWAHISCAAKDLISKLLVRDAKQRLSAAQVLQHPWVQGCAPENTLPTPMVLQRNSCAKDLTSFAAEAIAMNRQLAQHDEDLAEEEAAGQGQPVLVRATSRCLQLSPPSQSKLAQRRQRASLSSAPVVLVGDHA
For assay [20] the target is unchanged. The settings on record: at 10 µM.

Serine/threonine-protein kinase 24 (Homo sapiens), sequence (Q9Y6E0 whole entry, looked up): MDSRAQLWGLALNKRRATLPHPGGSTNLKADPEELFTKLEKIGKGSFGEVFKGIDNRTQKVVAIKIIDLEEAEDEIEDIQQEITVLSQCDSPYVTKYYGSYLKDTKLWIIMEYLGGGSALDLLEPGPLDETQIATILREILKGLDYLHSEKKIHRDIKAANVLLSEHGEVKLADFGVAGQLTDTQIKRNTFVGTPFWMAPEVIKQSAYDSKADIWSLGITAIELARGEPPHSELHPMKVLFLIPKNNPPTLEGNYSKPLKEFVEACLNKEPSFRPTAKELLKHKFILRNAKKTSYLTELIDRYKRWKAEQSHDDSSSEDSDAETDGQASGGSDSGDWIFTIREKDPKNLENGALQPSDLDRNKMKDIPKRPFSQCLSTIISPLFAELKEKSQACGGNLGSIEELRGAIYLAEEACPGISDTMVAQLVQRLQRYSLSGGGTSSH
Serine/threonine-protein kinase MRCK beta (Homo sapiens), sequence (Q9Y5S2 whole entry): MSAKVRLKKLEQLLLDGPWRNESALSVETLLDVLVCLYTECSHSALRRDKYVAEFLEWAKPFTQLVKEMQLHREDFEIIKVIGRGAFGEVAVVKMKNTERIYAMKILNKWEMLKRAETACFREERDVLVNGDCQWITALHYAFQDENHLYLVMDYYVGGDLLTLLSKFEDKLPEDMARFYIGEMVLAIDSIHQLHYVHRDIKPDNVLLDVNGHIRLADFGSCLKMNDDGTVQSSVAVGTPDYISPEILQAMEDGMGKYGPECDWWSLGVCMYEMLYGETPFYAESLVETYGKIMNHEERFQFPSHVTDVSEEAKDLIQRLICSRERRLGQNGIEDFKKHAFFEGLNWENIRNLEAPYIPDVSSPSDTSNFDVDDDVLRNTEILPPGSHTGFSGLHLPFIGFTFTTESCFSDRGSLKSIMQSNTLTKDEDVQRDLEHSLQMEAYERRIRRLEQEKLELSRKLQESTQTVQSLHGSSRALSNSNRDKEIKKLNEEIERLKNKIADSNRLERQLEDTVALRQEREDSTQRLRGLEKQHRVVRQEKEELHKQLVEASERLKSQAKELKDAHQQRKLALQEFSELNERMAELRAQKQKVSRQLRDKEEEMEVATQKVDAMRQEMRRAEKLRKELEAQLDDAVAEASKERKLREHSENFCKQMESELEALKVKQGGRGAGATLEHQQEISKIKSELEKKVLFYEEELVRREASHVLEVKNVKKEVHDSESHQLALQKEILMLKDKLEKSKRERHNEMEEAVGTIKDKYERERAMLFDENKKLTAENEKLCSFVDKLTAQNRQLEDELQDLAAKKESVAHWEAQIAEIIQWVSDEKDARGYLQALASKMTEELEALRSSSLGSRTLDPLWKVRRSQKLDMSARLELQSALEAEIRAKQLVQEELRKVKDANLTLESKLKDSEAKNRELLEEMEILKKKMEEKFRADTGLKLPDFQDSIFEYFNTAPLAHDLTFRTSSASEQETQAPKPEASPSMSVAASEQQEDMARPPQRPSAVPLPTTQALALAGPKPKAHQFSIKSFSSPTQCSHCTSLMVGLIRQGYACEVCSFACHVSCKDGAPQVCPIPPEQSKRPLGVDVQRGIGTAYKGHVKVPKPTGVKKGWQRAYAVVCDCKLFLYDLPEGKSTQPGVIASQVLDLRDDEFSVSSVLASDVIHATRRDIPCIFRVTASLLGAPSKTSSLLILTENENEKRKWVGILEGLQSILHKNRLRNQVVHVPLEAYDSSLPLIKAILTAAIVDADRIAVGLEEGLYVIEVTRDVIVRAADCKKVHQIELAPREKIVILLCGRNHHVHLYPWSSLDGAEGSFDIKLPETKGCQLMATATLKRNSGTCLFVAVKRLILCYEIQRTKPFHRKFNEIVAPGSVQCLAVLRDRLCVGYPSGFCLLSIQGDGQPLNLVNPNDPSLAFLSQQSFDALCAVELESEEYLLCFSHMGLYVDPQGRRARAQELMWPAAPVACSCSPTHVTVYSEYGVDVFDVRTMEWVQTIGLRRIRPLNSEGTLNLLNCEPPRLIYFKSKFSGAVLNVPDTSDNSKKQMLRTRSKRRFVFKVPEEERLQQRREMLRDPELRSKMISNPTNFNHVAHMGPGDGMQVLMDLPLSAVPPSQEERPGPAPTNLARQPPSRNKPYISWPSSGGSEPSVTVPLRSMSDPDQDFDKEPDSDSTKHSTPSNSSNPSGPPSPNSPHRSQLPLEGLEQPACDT
Ribosomal protein S6 kinase alpha-4 (Homo sapiens), sequence (O75676 whole entry, looked up): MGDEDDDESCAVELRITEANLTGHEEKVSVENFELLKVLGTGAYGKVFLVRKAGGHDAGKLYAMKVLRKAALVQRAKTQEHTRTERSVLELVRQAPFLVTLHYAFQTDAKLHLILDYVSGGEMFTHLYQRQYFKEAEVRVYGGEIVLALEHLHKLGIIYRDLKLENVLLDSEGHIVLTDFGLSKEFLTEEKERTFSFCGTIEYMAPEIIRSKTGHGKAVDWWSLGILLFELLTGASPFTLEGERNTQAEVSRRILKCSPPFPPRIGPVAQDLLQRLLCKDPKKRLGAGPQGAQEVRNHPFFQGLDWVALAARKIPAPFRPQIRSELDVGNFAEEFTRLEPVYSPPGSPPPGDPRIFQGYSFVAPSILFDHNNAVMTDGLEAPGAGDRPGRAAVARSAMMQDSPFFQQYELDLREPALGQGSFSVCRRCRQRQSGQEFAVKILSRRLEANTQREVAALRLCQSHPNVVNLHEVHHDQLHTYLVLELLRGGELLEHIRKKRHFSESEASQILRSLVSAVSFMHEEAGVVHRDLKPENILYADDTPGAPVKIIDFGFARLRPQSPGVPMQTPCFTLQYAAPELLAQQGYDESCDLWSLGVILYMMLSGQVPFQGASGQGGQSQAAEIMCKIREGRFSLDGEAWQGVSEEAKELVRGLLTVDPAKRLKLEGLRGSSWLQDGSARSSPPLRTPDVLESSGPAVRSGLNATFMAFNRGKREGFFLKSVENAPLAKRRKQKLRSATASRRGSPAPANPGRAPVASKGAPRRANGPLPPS

For the molecule `O=[N+]([O-])c1ccc(-c2nc(-c3ccc(F)cc3)c(-c3ccncc3)[nH]2)cc1`, the residual activity in assay [1] is 91%; in [2], 89%; in assay [3], 108%; in assay [4], 119%; in [5] it was 87%; in [6] it was 85%. The residual activity in assay [7] turned out to be 105%; in assay [8], 104%; in [9], 74%; in [10], 114%; in assay [11], 110%; in assay [12], 99%. For the same molecule, the residual activity in assay [13] worked out at 83%; in assay [14], 82%; in assay [15], 101%; in [16], 107%; in assay [17], 128%; in [18] it was 98%. Besides, the residual activity in assay [19] stood at 109%; in assay [20], 106%.
On to `CCOc1cc2ncnc(Nc3cccc(Br)c3)c2cc1OCC`, for which the residual activity in assay [1] came out at 84%; in assay [2], 72%; in [3], 117%; in assay [4], 101%; in assay [5] it was 105%; in [6], 88%. Besides, the residual activity in assay [7] amounted to 113%; in [8], 76%; in assay [9], 83%; in [10], 61%; in assay [11] it was 103%; in assay [12], 71%. In addition, the residual activity in [13] was 61%; in [14], 47%; in [15] it was 84%; in [16], 31%; in assay [17] it was 58%; in assay [18], 33%. In addition, the results for the residual activity in assay [19] and in assay [20] were 21% and 7%, respectively.
Consider `COc1cccc(-c2cc(=O)c3ccccc3o2)c1N`, for which the residual activity in assay [1] was determined as 102%; in [2], 95%; in assay [3], 104%; in assay [4], 117%; in [5] it was 94%; in [6], 98%. The residual activity in assay [7] turned out to be 109%; in assay [8] it was 110%; in assay [9] it was 86%; in assay [10] it was 114%; in assay [11], 97%; in assay [12], 98%. For the same molecule, the residual activity in assay [13] stood at 91%; in assay [14] it was 89%; in [15] it was 96%; in [16] it was 101%; in [17], 117%; in assay [18], 116%. Also, the residual activity in assay [19] is 107%; in assay [20], 113%.
Consider `Nc1ccc2ncnc(NCCc3ccc(Oc4ccccc4)cc3)c2c1`, for which the residual activity in assay [1] came to 103%; in [2], 107%; in [3] it was 109%; in assay [4], 111%; in assay [5] it was 92%; in assay [6], 72%. Moreover, the residual activity in [7] turned out to be 111%; in [8], 86%; in assay [9] it was 89%; in assay [10], 102%; in assay [11], 100%; in [12] it was 72%. The residual activity in assay [13] is 99%; in [14] it was 72%; in assay [15] it was 95%; in assay [16] it was 62%; in assay [17], 124%; in [18] it was 80%. Further, the residual activity in assay [19] amounted to 105%; in assay [20], 74%.
Take `CNc1cc2c(Nc3cccc(Br)c3)ncnc2cn1`: the residual activity in assay [1] was 86%; in assay [2] it was 84%; in assay [3], 133%; in assay [4] it was 110%; in assay [5], 104%; in [6], 109%. Moreover, the residual activity in assay [7] is 99%; in assay [8], 25%; in assay [9], 95%; in assay [10], 102%; in [11], 103%; in assay [12], 88%. Also, the residual activity amounted to 76% in [13]; 86% in assay [14]; 96% in assay [15]; 84% in assay [16]; 89% in assay [17]; 73% in [18]. The residual activity stood at 21% in assay [19] and 12% in assay [20].
Take `CO[C@@H]1[C@H](N(C)C(=O)c2ccccc2)C[C@H]2O[C@]1(C)n1c3ccccc3c3c4c(c5c6ccccc6n2c5c31)C(=O)NC4`: the residual activity in assay [1] amounted to 85%; in [2], 68%; in assay [3] it was 13%; in assay [4] it was 8%; in assay [5], 12%; in assay [6], 8%. Also, the residual activity in assay [7] stood at 96%; in [8], 77%; in [9], 1%; in assay [10], 2%; in [11], 3%; in assay [12], 0%. Further, the residual activity in assay [13] was 17%; in [14] it was 7%; in assay [15], 8%; in assay [16] it was 6%; in [17], 35%; in assay [18] it was 40%. Also, the residual activity in assay [19] turned out to be 44%; in assay [20] it was 27%.
